Source: PubChem BioAssay AID1030 (National Center for Advancing Translational Sciences (NCATS), 2008)
Screen size: about 220,000 compounds; about 16,000 (7.3%) were called active. Inconclusive results (about 25%) are left out. The call rests on the fitted dose curve; in most records, active means well fitted inhibition curve with a large enough effect (not every such curve was filed as active); inconclusive means small, poorly fitted or top-dose-only effect, or another doubt; inactive means no such curve, though single readings can be large or run the other way. The full list was thinned out, with actives kept by preference.

target: Aldehyde dehydrogenase 1A1 (Homo sapiens) (UniProt P00352); assay: qHTS Assay for Inhibitors of Aldehyde Dehydrogenase 1 (ALDH1A1); conditions: Purified ALDH1A1, NADH fluorescence, propionaldehyde substrate; series mostly up to 75.3 µM; activity, negative = inhibition: at the top concentration;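 on activity, negative = inhibition: plate controls were no enzyme wells and a reference inhibitor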
Potency means the concentration at half of the fitted maximal effect.

Aldehyde dehydrogenase 1A1 (Homo sapiens), sequence (P00352 whole entry, looked up): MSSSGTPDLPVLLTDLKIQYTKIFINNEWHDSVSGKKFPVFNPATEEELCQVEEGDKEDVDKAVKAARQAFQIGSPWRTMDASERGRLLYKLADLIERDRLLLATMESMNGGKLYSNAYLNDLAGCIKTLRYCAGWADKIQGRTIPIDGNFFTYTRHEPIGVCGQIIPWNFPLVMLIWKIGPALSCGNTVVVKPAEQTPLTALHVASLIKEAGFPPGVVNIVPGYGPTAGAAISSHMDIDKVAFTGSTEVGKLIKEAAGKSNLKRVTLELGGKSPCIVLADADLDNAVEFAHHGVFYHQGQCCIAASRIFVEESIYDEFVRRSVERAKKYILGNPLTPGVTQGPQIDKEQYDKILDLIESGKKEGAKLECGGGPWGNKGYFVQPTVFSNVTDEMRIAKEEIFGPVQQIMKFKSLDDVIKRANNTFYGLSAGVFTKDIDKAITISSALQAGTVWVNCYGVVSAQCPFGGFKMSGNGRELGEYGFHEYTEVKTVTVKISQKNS

| Structure (SMILES) | activity, negative = inhibition | Potency |
| --- | --- | --- |
| COc1ccc(Cl)cc1NC(=O)NC(C)C(C)(C)C (configuration not stated) | 10.4% (inactive) | – |
| COc1ccc(/C=N/NC(=O)Cn2cc(C(F)(F)F)ccc2=O)cc1 | 9.76% (inactive) | – |
| Cc1ccc(OCc2n[nH]c(=S)n2-c2ccccc2)cc1 | -17.2% (inactive) | – |
| CCn1nc(C)c(CN2CCN(Cc3ccc(OC)c(C)c3C)C(CCO)C2)c1C (configuration not stated) | -0.693% (inactive) | – |
| Cn1nc(C(F)(F)F)c2cc(C(=O)N3CCOCC3)sc21 | 5.73% (inactive) | – |
| CCNC(=S)NNC(=O)C1CCN(Cc2ccccc2)CC1 | 7.64% (inactive) | – |
| OC1CSc2nc3ccccc3n2C1 (configuration not stated) | 16.1% (inactive) | – |
| Cc1ccc(C2CCN(C(=S)Nc3cccc(Cl)c3)C2)cc1 (configuration not stated) | -1.08% (inactive) | – |
| CC1=NCCN1S(=O)(=O)c1cccc([N+](=O)[O-])c1 | 8.77% (inactive) | – |
| O=C(C1CCN(C2CCN(Cc3ccc4cc(F)ccc4n3)CC2)CC1)N1CCCC1 | -6.91% (inactive) | – |
| O=C(CCS(=O)(=O)c1ccccc1Cl)Nc1ccc(S(=O)(=O)Nc2ncccn2)cc1 | 9.04% (inactive) | – |
| Cc1ccc(/C=N/NC(=O)Cn2ccc(C(F)(F)F)n2)o1 | 2.52% (inactive) | – |
| CN(C)c1ccc(C2Nc3ccccc3C(=O)N2NS(=O)(=O)c2ccccc2)cc1 (configuration not stated) | – | 25.1 µM (active) |
| CC(C)=CCN1CCN(Cc2ccc(Oc3ncccn3)cc2)CC1CCO (configuration not stated) | 17.4% (inactive) | – |
| COCc1cc(=O)[nH]c(-c2ccc(C(F)(F)F)cc2)n1 | 0.201% (inactive) | – |
| COc1ccc(Cl)cc1NC(=O)CNc1ccccc1F | – | 31.6 µM (active) |
| C=C(Cl)COC(=O)C1C2C=CC(C2)C1C(=O)O (configuration not stated) | – | 17.8 µM (active) |
| CCOc1ccc(N2C(=O)CC(N(CCc3ccc(OC)c(OC)c3)C(=S)Nc3ccccc3)C2=O)cc1 (configuration not stated) | 4.94% (inactive) | – |
| O=C1NC2(CCCCCC2)C(=O)N1CCS(=O)(=O)Oc1ccccc1 | -2.26% (inactive) | – |
| CC(C)(C)c1cnnn1-c1ccc([N+](=O)[O-])cc1 | 5.92% (inactive) | – |
| CC/C=C\C/C=C\C/C=C\C/C=C\C/C=C\C/C=C\CCC(=O)NCCc1ccc(O)c(O)c1 | -7.38% (inactive) | – |
| Clc1cccc(-c2nc(NCC3CCCO3)c3ccccc3n2)c1 (configuration not stated) | 7.84% (inactive) | – |
| O=C(CSc1nc2ccccc2[nH]1)c1cccs1 | 4.01% (inactive) | – |

| Structure (SMILES) | activity, negative = inhibition | Potency |
| --- | --- | --- |
| COc1cc(CNCCN(C)C)ccc1OCc1c(F)cccc1Cl | 1.84% (inactive) | – |
| CCOC(=O)C1=C(CC)OC(N)=C(C#N)C1c1ccc(F)cc1F (configuration not stated) | 10.9% (inactive) | – |
| O=C(CSc1n[nH]c(-c2cccnc2)n1)Nc1ccnc2ccccc12 | -11.2% (inactive) | – |
| CCNC(=O)CC1C(=O)N(c2ccc(F)cc2)C(=O)N1Cc1cccs1 (configuration not stated) | -3.81% (inactive) | – |
| CCCOC(=O)c1[nH]c2c(c1C)C(=O)CC(c1cccs1)C2 (configuration not stated) | 12.3% (inactive) | – |
| COc1ccc(C(=O)COC(=O)COc2ccc(C)c(C)c2)cc1 | -12.5% (inactive) | – |
| CCOC(=O)c1sc(NC(=O)CSc2n[nH]c(CC)n2)nc1C | -0.18% (inactive) | – |
| CCOC(=O)c1ccc[n+](CC(=O)Nc2ccccc2OC(F)F)c1 | 3.54% (inactive) | – |
| CC1(C)Cc2cccc(OCC(=O)N3CCN(c4ccc([N+](=O)[O-])cc4)CC3)c2O1 | – | 10 µM (active) |
| Cc1cccc(NS(=O)(=O)c2ccc(C)c(C(N)=O)c2)c1 | -7.93% (inactive) | – |
| Cc1cc([N+](=O)[O-])ccc1NC(=O)c1ccc(NC(=O)C(C)C)cc1 | 7.48% (inactive) | – |
| COCCn1nnnc1C(c1ccccc1Cl)N1CCN(c2ccccc2OC)CC1 (configuration not stated) | 4.17% (inactive) | – |
| COc1ccc(Nc2nc(N)nc(CSC(=S)N3CCC(C)CC3)n2)cc1 | – | 3.16 µM (active) |
| COc1ccc(N2CCN(C(=O)CNC(=O)c3ccc(C(C)(C)C)cc3)CC2)cc1 | -14.7% (inactive) | – |
| Cc1ccc(S(=O)(=O)N2CCC(C(=O)N[C@@H](C)C(=O)NCc3ccco3)CC2)cc1 | 2.42% (inactive) | – |
| COc1cccc(-c2nc3n(n2)C(c2ccccc2Cl)C(C(N)=O)=C(C)N3)c1 (configuration not stated) | -1.6% (inactive) | – |
| CCn1c(CNC(=O)c2ccco2)nnc1SCC(=O)Nc1cccc(F)c1 | 4.1% (inactive) | – |
| Cc1ccc(CN2CCC(N3CCC(C(=O)NCC4CCCO4)CC3)CC2)o1 (configuration not stated) | -0.497% (inactive) | – |
| Nc1nnc(SCC(=O)Nc2ccc3nc(SCC(=O)Nc4ccccc4)sc3c2)s1 | -10.4% (inactive) | – |
| CCCCCOC(=O)C1=C(C)Nc2nnnn2C1c1ccc(OC)c(OC)c1OC (configuration not stated) | -12.1% (inactive) | – |
| COC(=O)C(C)C1Sc2ccccc2NC1=O (configuration not stated) | -1.81% (inactive) | – |
| O=C(c1ccco1)N1CCN(C(=O)c2ccc(COc3ccc(F)cc3)o2)CC1 | – | 28.2 µM (active) |
| O=C(O)/C=C/c1ccc(S(=O)(=O)N2CCCCCC2)cc1 | 1.8% (inactive) | – |

| Structure (SMILES) | activity, negative = inhibition | Potency |
| --- | --- | --- |
| CCOC(=O)CSC1=C(C#N)C(c2sccc2C)CC(=O)N1 (configuration not stated) | 17.5% (inactive) | – |
| S=C(NCc1ccc2c(c1)OCO2)NCc1ccco1 | – | 20 µM (active) |
| COc1ccc(C(C)=O)cc1CSc1nc2nc(C)cc(C)n2n1 | – | 20 µM (active) |
| O=C(COC(=O)c1ccco1)NCc1ccc(Cl)cc1 | 14.6% (inactive) | – |
| CCOC(=O)c1c(NC(=O)/C=C/c2ccco2)sc(C)c1C | -9.12% (inactive) | – |
| O=c1oc2ccccc2cc1-c1csc(Nc2ccc(O)cc2)n1 | -10.9% (inactive) | – |
| Cc1ccc(/C=N/NC(=O)CSc2ccccn2)o1 | – | 7.94 µM (active) |
| Cn1nnnc1-c1cc(Cl)cc(Cl)c1 | 8.19% (inactive) | – |
| C=CCN(c1ccc(Cl)cc1)S(=O)(=O)c1cccc(C(=O)OCC(=O)N(C)C)c1 | -5.46% (inactive) | – |
| O=[N+]([O-])c1ccccc1Nc1ccc(O)cc1 | -3.44% (inactive) | – |
| CC(C)NC(=O)NCCCCCCS(C)=O (configuration not stated) | 0.942% (inactive) | – |
| CCN(C(=O)Cc1nc(N)n[nH]1)C1(C(=O)Nc2ccccc2)CCCCC1 | -0.0224% (inactive) | – |
| Cn1c(=O)[nH]c(=O)c2c1nc(N1CCN(CCO)CC1)n2CCSc1nc2ccccc2s1 | 3.29% (inactive) | – |
| Cc1ccc(C(=O)NN(CCC#N)C2=NS(=O)(=O)c3ccccc32)cc1 | 11.8% (inactive) | – |
| O=C(CSc1ncn[nH]1)Nc1ccnc2ccccc12 | – | 22.4 µM (active) |
| Cc1csc(/N=C/N(C)C)c1C#N | -6.21% (inactive) | – |
| O=C1CCC/C(=N\NC(=O)NC2CCCCC2)C1 | 2.09% (inactive) | – |
| CCOC(=O)c1sc(=S)n2c1[nH]c(=O)c1ccc(C(=O)OC)cc12 | – | 8.91 µM (active) |
| CSCCC(NS(=O)(=O)/C=C/c1ccccc1)C(=O)N1CCC(C)CC1 (configuration not stated) | – | 14.1 µM (active) |
| CC(Cc1cccs1)NC(=O)c1cccc(Cl)c1 (configuration not stated) | 5.57% (inactive) | – |
| CCOC(=O)c1ccc(NC(=S)N2CCCC2)cc1 | -15.1% (inactive) | – |
